Test results: PubChem BioAssay (NCATS)
Records with an inconclusive call do not appear. The source made the active and inactive calls. Unless noted, the call rests on the fitted dose curve; in most records, active means well fitted curve in the direction sought with a large enough effect; inconclusive means small, poorly fitted or top-dose-only effect, or another doubt; inactive means no such curve, though single readings can be large; an effect the other way counts as inactive or inconclusive.

Legend:
[1] = molecular target: T1, Tyrosine-protein phosphatase non-receptor type substrate 1 (Homo sapiens) + Leukocyte surface antigen CD47 (Homo sapiens) (UniProt P78324+Q08722); experiment: CD47-SIRPalpha protein protein interaction - LANCE assay qHTS validation (AID 1347057; active means well fitted curve in the direction sought with a large enough effect in the signal ratio, with a control signal flat, not every such curve was filed as active; the % refers to the signal ratio; further: series mostly up to about 38 µM; 0% is about no effect)
Outline: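 First, His-tagged CD47 and Eu-labelled anti-His antibody met the compound for 30 min; next, site-specifically biotinylated SIRPalpha was added for 30 min; finally streptavidin-APC was added before reading the TR-FRET ratio.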

[2] = molecular target: T1, Tyrosine-protein phosphatase non-receptor type substrate 1 (Homo sapiens) + Leukocyte surface antigen CD47 (Homo sapiens); experiment: CD47-SIRPalpha protein protein interaction - HTRF assay qHTS validation (AID 1347058; active means well fitted curve in the direction sought with a large enough effect in the signal ratio, not every such curve was filed as active; the % refers to the signal ratio;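 further: recombinant soluble extracellular CD47 with His tag and biotinylated SIRPalpha domains; series mostly up to about 38 µM; 0% is about no effect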)
Outline: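 TR-FRET read (Ch1/Ch2 ratio) of soluble extracellular CD47 and Avi-biotinylated SIRPalpha domains in PBS pH 7.4 with 0.05% IGEPAL; 7-point compound titration. Sequential 30 min room-temperature steps; non-biotinylated SIRPalpha as control inhibitor.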

[3] = molecular target: T1, Tyrosine-protein phosphatase non-receptor type substrate 1 (Homo sapiens) + Leukocyte surface antigen CD47 (Homo sapiens); experiment: CD47-SIRPalpha protein protein interaction - Alpha assay qHTS validation (AID 1347059);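 further: bead proximity luminescence from CD47 binding SIRPalpha after compound preincubation with SIRPalpha; on the % scale 0 is the no-effect control and ±100 the full control effect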
Outline: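 Binding is measured by AlphaScreen proximity: Ni-NTA acceptor beads capture His-CD47, streptavidin donor beads capture biotin-SIRPalpha. Each of three additions (SIRPalpha with compound, CD47, beads) incubates 30 min at room temperature protected from light.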

[4] = molecular target: Parathyroid hormone/parathyroid hormone-related peptide receptor (Homo sapiens) (UniProt Q03431); experiment: qHTS for PTHR1 Agonists: Optimization Screen against the NCGC LOPAC library (AID 1347079);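 further: GloSensor cAMP luminescence in HEK-293 GP2 cells expressing human PTHR1 with IBMX; 0% is about no effect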
Outline: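 Compounds were tested across a qHTS titration. PTHR1-expressing GP2 cells report cAMP rises via GloSensor luminescence after 1 hr compound exposure at 37C with IBMX present.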

[5] = qHTS of pediatric cancer cell lines to identify multiple opportunities for drug repurposing: Primary screen for TC32 cells (AID 1347089); further: on the % scale 0 is the no-effect control and ±100 the full control effect; nearly all actives have a fitted effect of over 60% in size
Outline: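 Luminescent ATP read-out (CellTiter-Glo) of metabolically active TC32 cells after 48 h exposure. Concentration-response curves came from 11-point (MIPE, 0.78 nM–46 µM) or 8-point (NPC, 0.59 nM–46 µM) primary titrations; follow-up used 11 points.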

[6] = qHTS of pediatric cancer cell lines to identify multiple opportunities for drug repurposing: Primary screen for DAOY cells (AID 1347090);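 further: series mostly up to about 46 µM; plate controls were DMSO for no effect and bortezomib for full effect; nearly all actives have a fitted effect of over 55% in size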
Outline: (§1)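 Cell viability, CellTiter-Glo luminescence; 500-1,000 cells/well, 8- or 11-point titration, 48 h compound exposure at 37 degrees C, 5% CO2. Controls: DMSO neutral, bortezomib 2.3 µM final as positive.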

[7] = qHTS of pediatric cancer cell lines to identify multiple opportunities for drug repurposing: Primary screen for SJ-GBM2 cells (AID 1347091);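 further: plate controls were DMSO neutral control for no effect and bortezomib for full effect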
Outline: as §1

[8] = qHTS of pediatric cancer cell lines to identify multiple opportunities for drug repurposing: Primary screen for A673 cells (AID 1347092); further: on the % scale 0 is the no-effect control and ±100 the full control effect; nearly all actives have a fitted effect of over 45% in size
Outline: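 Cell viability of A673 measured by CellTiter-Glo ATP luminescence after 48 hours compound exposure. Dilution series spanned 0.78 nM to 46 µM (MIPE, 11-point) or 0.59 nM to 46 µM (NPC, 8-point); bortezomib 2.3 uM positive control.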

[9] = qHTS of pediatric cancer cell lines to identify multiple opportunities for drug repurposing: Primary screen for SK-N-MC cells (AID 1347093);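 further: series mostly up to about 46 µM; plate controls were DMSO neutral control for no effect and bortezomib for full effect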
Outline: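 Metabolically active cells were quantified by ATP-dependent luminescence (CellTiter-Glo, 15 min at room temperature) following 48 h treatment. Cells had been plated at 500-1,000 per well and settled for 5 h beforehand.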

[10] = qHTS of pediatric cancer cell lines to identify multiple opportunities for drug repurposing: Primary screen for BT-37 cells (AID 1347094);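 further: series mostly up to about 57 µM; plate controls were DMSO for no effect and bortezomib for full effect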
Outline: (§2)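 Readout: CellTiter-Glo luminescence, 48 h treatment. Controls DMSO (neutral) and bortezomib 2.3 µM final (positive). Potency and efficacy taken from primary-screen concentration-response curves.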

[11] = qHTS of pediatric cancer cell lines to identify multiple opportunities for drug repurposing: Primary screen for NB-EBc1 cells (AID 1347095);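 further: plate controls were DMSO neutral control for no effect and bortezomib for full effect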
Outline: as §2

[12] = qHTS of pediatric cancer cell lines to identify multiple opportunities for drug repurposing: Primary screen for U-2 OS cells (AID 1347096);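 further: plate controls were DMSO wells for no effect and bortezomib positive control wells for full effect; nearly all actives have a fitted effect of over 50% in size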
Outline: (§3)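 Cells (500-1,000/well) rested 5 h, then received compounds for 48 h; metabolically active cells were measured by CellTiter-Glo luminescence. Final concentrations spanned up to 46 µM (MIPE, 11-point) or 0.59 nM-46 µM (NPC, 8-point) in primary screens, 11-point in follow-ups.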

[13] = qHTS of pediatric cancer cell lines to identify multiple opportunities for drug repurposing: Primary screen for SK-N-SH cells (AID 1347098); further: on the % scale 0 is the no-effect control and ±100 the full control effect; nearly all actives have a fitted effect of over 65% in size
Outline: as §3

[14] = qHTS of pediatric cancer cell lines to identify multiple opportunities for drug repurposing: Primary screen for NB1643 cells (AID 1347099);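 further: plate controls were DMSO neutral control for no effect and bortezomib positive control for full effect; nearly all actives have a fitted effect of over 50% in size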
Outline: as §2

[15] = qHTS of pediatric cancer cell lines to identify multiple opportunities for drug repurposing: Primary screen for LAN-5 cells (AID 1347100);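 further: plate controls were DMSO neutral control for no effect and bortezomib positive control for full effect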
Outline: as §3

[16] = qHTS of pediatric cancer cell lines to identify multiple opportunities for drug repurposing: Primary screen for BT-12 cells (AID 1347101);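 further: plate controls were DMSO for no effect and bortezomib positive control for full effect; nearly all actives have a fitted effect of over 25% in size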
Outline: as §3

[17] = qHTS of pediatric cancer cell lines to identify multiple opportunities for drug repurposing: Primary screen for OHS-50 cells (AID 1347103); further: nearly all actives have a fitted effect of over 40% in size; further: potency means the concentration at half of the fitted maximal effect;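 on activity change, negative = cytotoxic: plate controls were DMSO neutral control for no effect and bortezomib positive control for full effect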
Outline: as §3

[18] = qHTS of pediatric cancer cell lines to identify multiple opportunities for drug repurposing: Primary screen for RD cells (AID 1347104);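 further: plate controls were DMSO for no effect and bortezomib for full effect; nearly all actives have a fitted effect of over 55% in size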
Outline: as §2

[19] = qHTS of pediatric cancer cell lines to identify multiple opportunities for drug repurposing: Primary screen for Saos-2 cells (AID 1347097); further: on the % scale 0 is the no-effect control and ±100 the full control effect; nearly all actives have a fitted effect of over 40% in size
Outline: as §2

[20] = qHTS of pediatric cancer cell lines to identify multiple opportunities for drug repurposing: Primary screen for Rh18 cells (AID 1347102); further: on the % scale 0 is the no-effect control and ±100 the full control effect; nearly all actives have a fitted effect of over 65% in size
Outline: as §3

T1 sequence (P78324 whole entry, looked up): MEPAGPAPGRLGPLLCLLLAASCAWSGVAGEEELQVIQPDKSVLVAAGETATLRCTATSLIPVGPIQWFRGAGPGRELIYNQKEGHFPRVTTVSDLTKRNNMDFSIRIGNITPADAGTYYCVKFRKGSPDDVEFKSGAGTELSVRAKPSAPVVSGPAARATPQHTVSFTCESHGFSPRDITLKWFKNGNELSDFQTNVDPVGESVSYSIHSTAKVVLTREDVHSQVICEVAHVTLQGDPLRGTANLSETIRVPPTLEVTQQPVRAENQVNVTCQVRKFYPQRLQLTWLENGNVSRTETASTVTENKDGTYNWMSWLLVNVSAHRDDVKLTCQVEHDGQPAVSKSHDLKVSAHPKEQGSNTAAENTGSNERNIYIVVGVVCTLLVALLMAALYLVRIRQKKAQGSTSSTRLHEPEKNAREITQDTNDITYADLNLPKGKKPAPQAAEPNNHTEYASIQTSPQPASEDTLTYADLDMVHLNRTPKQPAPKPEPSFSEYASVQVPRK
T1 sequence (Q08722 whole entry, looked up): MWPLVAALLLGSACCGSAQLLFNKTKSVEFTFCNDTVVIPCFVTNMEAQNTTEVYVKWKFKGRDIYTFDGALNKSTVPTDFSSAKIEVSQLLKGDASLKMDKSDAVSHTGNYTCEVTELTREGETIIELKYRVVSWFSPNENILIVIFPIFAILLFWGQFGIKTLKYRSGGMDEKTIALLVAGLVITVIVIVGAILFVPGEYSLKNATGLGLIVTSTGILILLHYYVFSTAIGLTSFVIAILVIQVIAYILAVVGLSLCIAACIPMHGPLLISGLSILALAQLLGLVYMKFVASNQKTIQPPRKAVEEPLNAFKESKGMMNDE
Parathyroid hormone/parathyroid hormone-related peptide receptor (Homo sapiens), sequence (Q03431 whole entry, looked up): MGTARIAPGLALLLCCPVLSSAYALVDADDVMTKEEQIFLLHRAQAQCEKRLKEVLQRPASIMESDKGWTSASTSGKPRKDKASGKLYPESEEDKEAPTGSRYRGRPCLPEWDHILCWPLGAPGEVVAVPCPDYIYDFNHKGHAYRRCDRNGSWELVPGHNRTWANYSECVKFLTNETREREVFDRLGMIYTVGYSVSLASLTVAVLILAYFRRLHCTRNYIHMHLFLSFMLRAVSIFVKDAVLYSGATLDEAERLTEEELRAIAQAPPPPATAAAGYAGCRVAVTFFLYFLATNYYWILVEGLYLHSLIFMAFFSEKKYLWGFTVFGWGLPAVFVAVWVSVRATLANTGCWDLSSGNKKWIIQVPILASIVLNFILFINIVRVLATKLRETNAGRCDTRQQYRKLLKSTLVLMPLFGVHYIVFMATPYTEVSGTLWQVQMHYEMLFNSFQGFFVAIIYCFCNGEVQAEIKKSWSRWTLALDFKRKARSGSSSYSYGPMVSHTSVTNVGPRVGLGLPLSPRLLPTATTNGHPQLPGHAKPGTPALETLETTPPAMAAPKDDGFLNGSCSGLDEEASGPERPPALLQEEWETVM

CNC1(C)C2CCC(C2)C1(C)C (stereo unspecified)
inactive: outcome [1] | outcome [2] | Potency [3] | outcome [4] | Potency [5] | Potency [6] | Potency [7] | Potency [8] | Potency [9] | Potency [10] | Potency [11] | Potency [12] | Potency [13] | Potency [14] | Potency [15] | Potency [16] | Potency [17] | Potency [18]

CCCCCN(CCCCC)C(=O)C(CCC(=O)O)NC(=O)c1ccc(Cl)c(Cl)c1 (stereo unspecified)
inactive: outcome [1] | outcome [2] | Potency [3] | outcome [4] | Potency [5] | Potency [6] | Potency [7] | Potency [8] | Potency [10] | Potency [11] | Potency [12] | Potency [19] | Potency [13] | Potency [14] | Potency [15] | Potency [16] | Potency [20] | Potency [17] | Potency [18]

CC(C)NCC(O)c1cc(O)cc(O)c1 (stereo unspecified)
inactive: outcome [1] | outcome [2] | Potency [3] | outcome [4] | Potency [5] | Potency [6] | Potency [7] | Potency [8] | Potency [10] | Potency [11] | Potency [12] | Potency [19] | Potency [13] | Potency [15] | Potency [16] | Potency [20] | Potency [17] | Potency [18]

CCOC(=O)c1cnc2c(cnn2CC)c1NN=C(C)C
inactive: outcome [1] | outcome [2] | Potency [3] | outcome [4] | Potency [5] | Potency [6] | Potency [7] | Potency [8] | Potency [9] | Potency [10] | Potency [11] | Potency [12] | Potency [14] | Potency [15] | Potency [16] | Potency [17] | Potency [18]

CC(C(=O)O)c1ccc(CC2CCCC2=O)cc1 (stereo unspecified)
inactive: outcome [1] | outcome [2] | Potency [3] | outcome [4] | Potency [5] | Potency [7] | Potency [8] | Potency [9] | Potency [10] | Potency [11] | Potency [12] | Potency [19] | Potency [13] | Potency [14] | Potency [15] | Potency [16] | Potency [20] | Potency [17] | Potency [18]

CC(N=C(NC#N)Nc1ccncc1)C(C)(C)C (stereo unspecified)
inactive: outcome [1] | outcome [2] | Potency [3] | outcome [4] | Potency [5] | Potency [6] | Potency [7] | Potency [8] | Potency [9] | Potency [10] | Potency [11] | Potency [12] | Potency [19] | Potency [14] | Potency [15] | Potency [16] | Potency [18]

CN(C(=O)CCCOc1ccc2[nH]c(=O)ccc2c1)C1CCCCC1
active: Potency [17] 21.9 µM
inactive: outcome [1] | outcome [2] | Potency [3] | outcome [4] | Potency [5] | Potency [6] | Potency [7] | Potency [8] | Potency [9] | Potency [10] | Potency [11] | Potency [12] | Potency [13] | Potency [14] | Potency [15] | Potency [20] | Potency [18]

CCCN(CCC)C(=O)C(CCC(=O)O)NC(=O)c1ccccc1 (stereo unspecified)
inactive: outcome [1] | outcome [2] | Potency [3] | outcome [4] | Potency [5] | Potency [6] | Potency [7] | Potency [8] | Potency [9] | Potency [10] | Potency [11] | Potency [12] | Potency [19] | Potency [13] | Potency [14] | Potency [15] | Potency [16] | Potency [20] | Potency [17] | Potency [18]

NC/C=C/C(=O)O
inactive: outcome [1] | outcome [2] | Potency [3] | outcome [4] | Potency [5] | Potency [6] | Potency [7] | Potency [8] | Potency [9] | Potency [10] | Potency [11] | Potency [12] | Potency [19] | Potency [13] | Potency [14] | Potency [15] | Potency [16] | Potency [20] | Potency [17] | Potency [18]

NC(=O)N1c2ccccc2C=Cc2ccccc21
inactive: outcome [1] | outcome [2] | Potency [3] | outcome [4] | Potency [5] | Potency [6] | Potency [7] | Potency [8] | Potency [9] | Potency [10] | Potency [11] | Potency [12] | Potency [19] | Potency [13] | Potency [14] | Potency [15] | Potency [16] | Potency [20] | Potency [17] | Potency [18]

CCc1c(C)[nH]c2c1C(=O)C(CN1CCOCC1)CC2 (stereo unspecified)
inactive: outcome [1] | outcome [2] | Potency [3] | outcome [4] | Potency [5] | Potency [7] | Potency [8] | Potency [9] | Potency [10] | Potency [11] | Potency [12] | Potency [19] | Potency [13] | Potency [14] | Potency [15] | Potency [16] | Potency [20] | Potency [17] | Potency [18]

CN(C)C/C=C(/c1ccc(Br)cc1)c1cccnc1
inactive: outcome [1] | outcome [2] | Potency [3] | outcome [4] | Potency [5] | Potency [6] | Potency [7] | Potency [8] | Potency [9] | Potency [10] | Potency [11] | Potency [12] | Potency [19] | Potency [13] | Potency [14] | Potency [15] | Potency [16] | Potency [18]

CCCN1C[C@H](CSC)C[C@@H]2c3cccc4[nH]cc(c34)C[C@H]21
inactive: outcome [1] | outcome [2] | Potency [3] | outcome [4] | Potency [5] | Potency [6] | Potency [7] | Potency [8] | Potency [9] | Potency [10] | Potency [11] | Potency [12] | Potency [19] | Potency [13] | Potency [14] | Potency [15] | Potency [16] | Potency [18]

NC(Cc1ccc(Cl)cc1)C(=O)O (stereo unspecified)
inactive: outcome [1] | outcome [2] | Potency [3] | outcome [4] | activity change, negative = cytotoxic [5] 11.6% [at 0.594 µM] | activity change, negative = cytotoxic [6] 15.2% [at 0.597 µM] | activity change, negative = cytotoxic [7] 16.4% [at 0.597 µM] | activity change, negative = cytotoxic [8] 16% [at 0.597 µM] | activity change, negative = cytotoxic [9] -1.75% [at 0.597 µM] | activity change, negative = cytotoxic [10] 9.97% [at 0.745 µM] | activity change, negative = cytotoxic [11] 23.4% [at 0.597 µM] | activity change, negative = cytotoxic [12] 18.1% [at 0.597 µM] | activity change, negative = cytotoxic [19] 1.27% [at 0.597 µM] | activity change, negative = cytotoxic [13] -6.57% [at 0.741 µM] | activity change, negative = cytotoxic [14] 9.7% [at 0.597 µM] | activity change, negative = cytotoxic [15] 0.0057% [at 0.597 µM] | activity change, negative = cytotoxic [16] 7.02% [at 0.745 µM] | activity change, negative = cytotoxic [20] 15.1% [at 0.597 µM] | activity change, negative = cytotoxic [17] 9.59% [at 0.73 µM] | activity change, negative = cytotoxic [18] 7.62% [at 0.597 µM]
